Screens deposited in PubChem BioAssay by National Center for Advancing Translational Sciences (NCATS).
S2 tox = cell viability loss in ATXN counter-screen. 0.49% of 400,000 active. S2 cells (HEK-293 line with an ATXN2-luciferase reporter) viability, CellTiter-Fluor protease fluorescence, 24 h. Potency, µM (highest dose often 56.7 µM), usual class: cytotoxic. AID 651635; further: nearly all actives have a fitted effect of over 40% in size
TGFb inhibitor = blocks TGF-b signaling. HepG2 CAGA-GFP TGF-b/SMAD3 reporter, GFP fluorescence, 18 h; TGF-beta stimulated, 500 pg/mL final. Potency, µM (titrated, usually from 46.1 µM), hits mostly inhibitors. 1.2% of 410,000 active; further: nearly all actives have a fitted effect of over 65% in size
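Smad-responsive CAGA-GFP expression was quantified in HEPG2 cells exposed to compounds and 500 pg/mL final TGF-beta for 18 h at 37 degrees C; unstimulated wells defined full inhibition.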
ATXN2 expr inh = reduces ATXN2 reporter expression in HEK-293 cells; HEK-293 ATXN2-luciferase reporter, luminescence, 24 h; Potency, µM (series often up to 57 µM), usual class: inhibitors; 0.72% of 360,000 active; AID 1745845; further: nearly all actives have a fitted effect of over 55% in size
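qHTS (up to 57 uM final) was run with 24 h compound exposure of reporter cells at 37 °C. Each well was multiplexed: SteadyGlo luminescence measured ATXN2-luciferase expression after a fluorogenic Gly-Phe-AFC viability readout (25 uM final).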
A549 viability = A549 cytotoxicity, counter-screen for Nrf2 inhibitors; A549 ARE-Fluc cells, CellTiter-Fluor viability, 18-24 h; Potency, µM (doses to about 46 µM), actives largely listed as inhibitors; 0.16% of 390,000 active; AID 504648
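A549 ARE_Fluc cells in 5% FBS OPTI-MEM were exposed to compounds in concentration-response for 18-24 h at 37 deg C. Viability was read by CellTiter-Fluor fluorescence (Ex 405/Em 525) after 30 min, before the luciferase read.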
Nrf2 inh = Nrf2 pathway inhibition; A549 ARE-Fluc reporter, luciferase luminescence, 18-24 h; Potency, µM (series often up to 46 µM), actives largely listed as inhibitors; 2.1% of 360,000 active; AID 504444; further: nearly all actives have a fitted effect of over 60% in size
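Nrf2 activity is the BugLite luminescence, read 15 min after reagent at room temperature, following CellTiter-Fluor cytotoxicity readout (30 min, 37C). Compound titrations were applied for 18-24 h to 5000 A549 ARE_Fluc cells/well in 5% FBS OPTI-MEM.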
HepG2 tox = kills HepG2 cells in TGF-b inhibitor counter-screen. 0.76% of 410,000 active. Potency, µM (top dose mostly 46.1 µM), usual class: cytotoxic. HepG2 CAGA-GFP viability, ATP luminescence, 18 h
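CellTiter-Glo luminescence gave cytotoxicity after 18 hours at 37 degrees C. The cells were HepG2 CAGA-GFP in 1% FBS DMEM, stimulated with 500 pg/mL TGF-beta after compound addition. %Activity was normalised to no-cell wells (complete cell-killing) and DMSO (no toxicity), and curves were fitted and classified.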
Numbers stand for hits; – = inactive; ? = inconclusive; · = no result shown; ! = not active in a repeat. The list is not random: actives were taken first. Their share in the collection is about 3.8%. The call rests on the fitted dose curve; in most records, active means well fitted curve in the direction sought with a large enough effect; inconclusive means small, poorly fitted or top-dose-only effect, or another doubt; inactive means no such curve, though single readings can be large; an effect the other way counts as inactive or inconclusive.

SMILES	S2 tox	TGFb inhibitor	ATXN2 expr inh	A549 viability	Nrf2 inh	HepG2 tox
O=C(CCl)N(C1CCCC1)C1CCS(=O)(=O)C1 (stereo unspecified)	?	?	?	–	21µM	–
Clc1ccc2nccnc2c1	·	?	·	·	·	14µM
CCCC(=O)N1CCC1(C)C(=O)Nc1scc(C)c1C#N (stereo unspecified)	–	–	–	·	·	–
COc1cccc(Cn2nnc(C(=O)Nc3cc(C)ccc3C)c2N)c1	?	?	–	–	16µM	–
CC(O)(c1ccc(F)c(F)c1)c1nc(-c2cnc3ccccc3c2)cs1 (stereo unspecified)	–	15.8µM	–	·	·	–
COc1ccc(C(=O)NCC(c2cccnc2)N2CCc3ccccc3C2)cc1OC (stereo unspecified)	·	–	·	–	?	–
O=C(NNC(=O)c1ccccc1OCc1ccc(F)cc1)c1ccccc1O	?	?	16µM	–	–	–
COc1ccc(Cl)cc1NC(=O)CCCn1c(=O)c2cccn2c2cccnc21	–	?	·	–	16µM	–
Oc1ccc(/C=N/NC(=S)NCc2ccco2)cc1	?	–	–	–	–	–
Cc1nc2c(nc1C)C(=O)c1ccccc1C2=O	?	2.2µM	?	?	16µM	3.5µM
Cc1ccc[n+](CC(=O)/C=C2\N(C)c3ccccc3C2(C)C)c1	–	?	–	–	?	–
CC(C)CC(=O)/C(=C\c1ccc(Cl)cc1Cl)n1cncn1	?	7.1µM	·	–	–	7.9µM
COc1ccc(CCN(C)C(=O)c2cccc(S(=O)(=O)NCc3ccccc3)c2)cc1OC	?	–	–	–	?	–
CCN(CC)S(=O)(=O)c1ccc2oc(SCc3ccc(F)cc3)nc2c1	–	–	–	–	18µM	–
CC(C)Cn1cnc2c(c(-c3ccccc3)c(-c3ccccc3)n2Cc2ccco2)c1=N	?	?	–	23.1µM	–	12.6µM
Cc1c(O)cccc1C(=O)N[C@@H](CSc1ccccc1)[C@H](O)CN1C[C@H]2CCCC[C@H]2C[C@H]1C(=O)NC(C)(C)C	11µM	?	20µM!	?	?	16µM!
C#CCN1C=CC(=O)[C@@H](OC(=O)Nc2ccccc2Br)[C@H]1c1ccccc1Br	–	?	–	–	?	–
CCOc1ccc(NCc2cccn2-c2nnc(N3CCC(C(=O)NCCOC)CC3)s2)cc1	·	·	·	–	–	–
Cc1nc2cc(C(F)(F)F)ccc2n1CCNc1nc(-c2ccc(F)cc2)cs1	–	–	–	–	–	–
COc1cc(C2c3cc4c(cc3OC(Nc3ccc(C(=O)O)cc3)C2C)OCO4)cc(OC)c1OC (stereo unspecified)	?	?	–	–	–	–
O=S1(=O)Nc2c(ccc3cccnc23)-c2ccccc21	?	1.3µM	3.5µM	?	?	–
COc1cc(OC)c(NC(=O)Cn2c(=O)c(C(F)(F)F)nc3ccccc32)cc1Cl	–	–	–	–	–	–
COc1ccccc1CCn1cnc(-c2ccc(OC)c(OC)c2)c1C(C)C	?	·	–	·	·	·
O=C(C[n+]1csc2ccccc21)c1ccc(I)cc1	·	–	·	·	·	–
Cc1ccc(NC(=O)COc2ncnc3ccccc23)cc1S(=O)(=O)N1CCOCC1	–	–	–	–	–	–
COc1ccc2[nH]cc(CCNC(=O)c3cnn(-c4ccc(C)cc4)c3C3CCN(C(=O)OC(C)(C)C)CC3)c2c1	·	?	·	–	15µM	–
c1ccc2c(Nc3nc(N4CCOCC4)c4ccccc4n3)cccc2c1	–	25µM	?	–	?	–
CCCN1C(C(=O)c2ccccc2)=C(OC(=O)C(C)(C)C)c2ccccc2S1(=O)=O	·	?	·	?	?	–
C/C(=N\NC(=O)C1CC1c1ccccc1)c1cccc([N+](=O)[O-])c1 (stereo unspecified)	–	11µM	–	?	?	–
